Data reported in PubChem BioAssay (NCATS).
Records with an inconclusive call do not appear. A call without a number means that no potency is given here. The source made the active and inactive calls. The call rests on the fitted dose curve. Bridge positions count the residues as written; N and C are the ends. Square brackets hold non-standard residues; d marks the D form. Peptide text beside a SMILES is read from it. * marks the point of attachment. Octanoyl(6-Me) = CCC(C)CCCCC(=O)*; Dab = NCC[CH](N)C(=O)O

assay: S16 Schwann cell PMP22 intronic element beta-lactamase assay (AID 624044); details: S16 rat Schwann cells, PMP22 element beta-lactamase FRET, 24 h; series mostly up to 38.3 µM; further: nearly all actives have a fitted effect of over 15% in size
Source text: Description: Charcot-Marie-Tooth-Association [CMTA] National Center for Advancing Translational Sciences [NCATS] Charcot-Marie-Tooth (CMT) disease was first characterized by Jean-Martin Charcot and Pierre Marie in France and, independently, by Howard Henry Tooth in England in 1886. CMT is one of the most common inherited neurological diseases, affecting approximately 1 in 2,500 Americans. […] The most prevalent type of CMT is known as CMT1A and caused by a duplication of the PMP22 gene which leads to over-expression of this protein. PMP22 is a glycosylated intrinsic membrane protein accounting for 2-5% of the myelin protein content, and its over-expression results in demyelination and subsequently axonal loss. A pair of cellular transcription-based assays was developed in the S16 rat Schwann cell lines (Hai, M., et al., 2002) stably transfected with orthogonal reporters - firefly luciferase (Fluc) and beta-lactamase (beta-Lac) - whose expression is driven by an intronic regulatory element of the PMP22 gene (Jones, E.A., et al., 2011) to recapitulate endogenous expression of PMP22. The current assay employs Blac as a reporter of PMP22 expression. A comprehensive library of approved drugs, the NCGC Pharmaceutical Collection (Huang, R., et al., 2011), was screened in the cross-validating platform of the orthogonal reporter assays to identify drug modulators inhibitory towards PMP22 expression. A set of counter-screens was devised to address non-specific activity of the library. An ATP-dependent CellTiter-Glo assay (developed by Promega Corp) was utilized to control cell viability. In addition, biochemical Fluc enzyme assay was performed to assess direct inhibition of the Fluc enzymatic activity. References Hai, M., Muja, N., DeVries, G.H., Quarles, R.H. and Patel, P.I. Comparative analysis of Schwann cell lines as model systems for myelin gene transcription studies. J Neurosci Res, 2002. 69(4): pp 497-508 Huang, R., Southall, N., Wang, Y., Yasgar A., Shinn P., Jadhav, A. , Nguyen, D.-T. and Austin, C.P., The NCGC pharmaceutical collection: a comprehensive resource of clinically approved drugs enabling repurposing and chemical genomics. Sci Transl Med, 2011. 3(80): p. 80ps16.
S16 Schwann cell PMP22 intronic element beta-lactamase assay The beta-Lac-expressing S16 cells were seeded in black clear-bottom 1536 well plates at between 500-750 cells/6uL in DMEM medium containing 10% FBS, w/o phenol red. After overnight incubation at 37 degree Celsius/5% C02, 23 nL of compounds or DMSO were delivered to each well using a pin tool, followed by 24h-incubation at 37 degree Celsius/5% C02. Then one microl of LiveBLAzer FRET B/G detection mix (Invitrogen) was added to each well. An EnVision plate reader (PerkinElmer) was used to detect the dual beta-Lac output composed of fluorescence at 460nm for beta-Lac expression and FRET at 535nm for cell viability. The % signal at 535 nm was scaled to a full range of DMSO and zero and then normalized using the maximum response observed in the screen as 100% activity. The % signal at 460nm was normalized to the average readings of potassium clavulanate (a positive control) - treated cells relative to DMSO-treated cells (0% Activity). The concentration-effect curves were then classified based on curve quality (r2), response magnitude and degree of measured activity.
Potency means the concentration at half of the fitted maximal effect.

Row | Compound | Potency
1 | CN1CC[C@H](CN2c3ccccc3Sc3ccccc32)C1 | inactive
2 | NC1=NC(S)C2N=CN=C2N1 (stereo not drawn) | 3.98 µM (active)
3 | Nc1nc(Cl)nc2c1ncn2C1CC(O)C(CO)O1 (stereo not drawn) | 3.55 µM (active)
4 | C1OCOCO1 | inactive
5 | S=C1NC=NC2N=CNC12 (stereo not drawn) | 17.8 µM (active)
6 | CCC(C)CCCCC(=O)NC(CCN)C(=O)NC(C(=O)NC(CCN)C(=O)NC1CCNC(=O)C(C(C)O)NC(=O)C(CCN)NC(=O)C(CCN)NC(=O)C(CC(C)C)NC(=O)C(Cc2ccccc2)NC(=O)C(CCN)NC1=O)C(C)O (stereo not drawn) ({Octanoyl(6-Me)}-[Dab]T[Dab][Dab][Dab]FL[Dab][Dab]T; lactam 4-C; configuration not given here) | inactive
7 | CC1(C)S[C@@H]2[C@H](NC(=O)COc3ccccc3)C(=O)N2[C@H]1C(=O)O | inactive
8 | CC(C)(CO)C(O)C(=O)NCCCC(=O)O (stereo not drawn) | inactive
9 | CC1CCC(C(C)C)C(OC(=O)c2ccccc2O)C1 (stereo not drawn) | inactive
10 | CC(C)CN(C[C@@H](O)[C@H](Cc1ccccc1)NC(=O)O[C@H]1CCOC1)S(=O)(=O)c1ccc(N)cc1 | inactive
11 | CC(=O)OC1CC2CCC1(C)C2(C)C (stereo not drawn) | inactive
12 | C=C[C@]1(C)C[C@@H](OC(=O)CSCCN(CC)CC)[C@]2(C)C(C)CC[C@]3(CCC(=O)[C@H]32)[C@@H](C)[C@@H]1O (stereo partly drawn) | inactive
13 | CN(C)CCCCCCN(C)C | inactive
14 | Cc1cc(CC(C)CC(C)(C)C)n(O)c(=O)c1 (stereo not drawn) | 2.51 µM (active)
15 | O=NCc1ccc([N+](=O)[O-])o1 | inactive
16 | CO/N=C(/C(=O)N[C@@H]1C(=O)N2C(C(=O)O)=CCS[C@H]12)c1csc(N)n1 | inactive
17 | CO[C@@H]1[C@@H](OC2OC(C)C(OC3CC(C)(O)C(OC(=O)CC(C)C)C(C)O3)C(N(C)C)C2O)[C@@H](CC=O)C[C@@H](C)C(=O)/C=C\C2O[C@H]2C[C@@H](C)OC(=O)C[C@H]1OC(C)=O (stereo partly drawn) | inactive
18 | CC(C)CN(C[C@@H](OP(=O)(O)O)[C@H](Cc1ccccc1)NC(=O)O[C@@H]1CCOC1)S(=O)(=O)c1ccc(N)cc1 | inactive
